# Screening results deposited in PubChem BioAssay by National Center for Advancing Translational Sciences (NCATS).
# WRN helicase inh – blocks human WRN helicase; AID 651768; WRN helicase unwinding, fluorescent forked duplex, kinetic; Potency, µM (series often up to 114 µM), most hits filed as inhibitors; 0.46% of 360,000 active; Q14191; further: nearly all actives have a fitted effect of over 55% in size
#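 Primary qHTS, 1536-well format. 20 nM WRN + compound, 15 min RT; start with 100 nM forked fluorophore/quencher duplex, 2 mM ATP (final); kinetic read ex 525/em 598 nm.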
# FEN1 inh – blocks human flap endonuclease 1. AID 588795. Recombinant FEN1 flap cleavage, fluorescence, 15 min. Potency, µM (doses to about 114 µM), actives largely listed as inhibitors. 0.35% of 390,000 active. P39748; further: nearly all actives have a fitted effect of over 65% in size
#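 Steps: FEN1 (10 nM) dispensed; compound added by pin tool; 15 min at room temperature; substrate added to 50 nM final; reads at 0 min and 15 min; data normalized and fitted (four-parameter Hill).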
# POLI inh – DNA polymerase iota (human) inhibition; Q9UNA4; Pol iota fluorescent replication assay, 10 min; Potency, µM (top dose mostly 115 µM), most hits filed as inhibitors; 1% of 390,000 active
# Target sequence (Q9UNA4 whole entry, looked up): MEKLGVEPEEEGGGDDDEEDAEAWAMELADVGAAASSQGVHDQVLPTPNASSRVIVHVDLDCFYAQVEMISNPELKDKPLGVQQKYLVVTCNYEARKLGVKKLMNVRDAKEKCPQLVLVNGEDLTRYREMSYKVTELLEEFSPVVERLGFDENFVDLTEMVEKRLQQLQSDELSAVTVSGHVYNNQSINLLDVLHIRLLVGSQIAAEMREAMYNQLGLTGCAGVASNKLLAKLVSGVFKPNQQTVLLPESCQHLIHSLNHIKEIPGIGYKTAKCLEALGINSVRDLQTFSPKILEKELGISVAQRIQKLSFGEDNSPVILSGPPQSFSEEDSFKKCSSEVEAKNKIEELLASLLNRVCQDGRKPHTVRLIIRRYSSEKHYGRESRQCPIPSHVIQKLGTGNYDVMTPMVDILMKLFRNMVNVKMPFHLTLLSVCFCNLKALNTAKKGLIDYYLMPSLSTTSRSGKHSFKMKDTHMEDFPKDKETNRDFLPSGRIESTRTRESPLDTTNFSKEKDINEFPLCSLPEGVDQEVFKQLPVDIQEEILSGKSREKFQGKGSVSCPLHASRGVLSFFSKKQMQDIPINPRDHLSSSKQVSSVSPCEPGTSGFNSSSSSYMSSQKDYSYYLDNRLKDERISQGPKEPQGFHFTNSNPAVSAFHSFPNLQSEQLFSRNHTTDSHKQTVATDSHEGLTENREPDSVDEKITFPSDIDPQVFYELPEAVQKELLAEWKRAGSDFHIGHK
#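 Fluorescent replication assay read twice, at 0 min and 10 min after adding 50 nM (final) substrate. Enzyme (10 nM) and compounds were first incubated 15 min at room temperature; enzyme-free buffer wells were negative controls.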
# POLB inh – blocks human DNA polymerase beta activity | P06746 | Pol beta primer extension/strand displacement, fluorescence kinetic | Potency, µM (series often up to 114 µM), actives largely listed as inhibitors | 1.3% of 340,000 active | AID 485314
#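 Pol beta (10 nM) and compounds were preincubated 15 min at room temperature, then 50 nM substrate (final) started primer extension/strand displacement. Reads were taken at 0 and 10 min; concentration-response data were fitted to a four-parameter Hill equation.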
# POLH inh – inhibitors of human DNA polymerase eta; recombinant Pol eta, fluorescent DNA replication assay; Potency, µM (doses to about 114 µM), most hits filed as inhibitors; 1.2% of 390,000 active; AID 588591
#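 Pol eta (10 nM) was preincubated with compounds for 15 min at room temperature, after which fluorescent replication substrate (50 nM final) was added to start the reaction. Fluorescence was read kinetically at 0 and 10 min.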
# Pol kappa inh – inhibitors of human DNA polymerase kappa; Q9UBT6; purified Pol kappa, fluorescent DNA synthesis assay, 10 min; Potency, µM (series often up to 107 µM), most hits filed as inhibitors; 0.53% of 400,000 active; AID 588579
#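 Readout: fluorescence, taken kinetically at 0 and 10 min. Conditions: 10 nM Pol kappa, 15 min RT compound preincubation, 50 nM substrate final. Controls: enzyme-free buffer wells.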
# Hits are given with their value; . = inactive; ? = inconclusive; / = not tested or not shown; ! = not confirmed by another sample; [ ] = remark or other dose. Only some compounds are listed: those with a hit (about 2.4% of all), similar ones and a draw of the others. The call rests on the fitted dose curve; in most records, active means well fitted curve in the direction sought with a large enough effect; inconclusive means small, poorly fitted or top-dose-only effect, or another doubt; inactive means no such curve, though single readings can be large; an effect the other way counts as inactive or inconclusive.
SMILES,WRN helicase inh,FEN1 inh,POLI inh,POLB inh,POLH inh,Pol kappa inh
Cc1coc2c1C(=O)C(=O)c1c-2ccc2c(C)cccc12,.,?,?,20µM,28µM,79µM
C#CCOCCOCCOCCNc1nc(N2CCN(C(=O)[C@H](Cc3ccc(O)cc3)n3cc([C@@H](N)CC(C)C)nn3)CC2)nc(N2CCN(C(=O)[C@H](Cc3cc4ccccc4[nH]3)n3cc([C@@H](N)CC(C)C)nn3)CC2)n1,?,.,?,35µM,.,.
O=C(c1cccc(N2C(=O)C3CC=CCC3C2=O)c1)N1CCN(c2ccccc2)CC1 (stereo not drawn),.,.,.,45µM,.,.
CC(C)c1ccc(S(=O)(=O)Nc2ccc(O)c(Sc3ncn[nH]3)c2)cc1,.,.,.,.,.,.
O=C(O)c1cccc(NC(=S)NC(NC(=O)c2cccc([N+](=O)[O-])c2)C(Cl)(Cl)Cl)c1 (stereo not drawn),?,.,.,?,56µM,.
COCc1ccc(CN2CCC(C(=O)Nc3cccc(-c4cscn4)c3)CC2)o1,.,.,.,.,.,.
COc1ccc(C(=O)Nc2cccc(S(C)(=O)=O)c2)cc1OC,.,.,.,.,.,.
CCOC(=O)c1c(C)oc2nc(C)nc(NCCCN3CCN(c4ccccc4)CC3)c12,/,.,.,.,.,.
CN(C)CCCNc1nc2cc(-c3ccsc3)sc2c(=O)n1C,.,/,/,/,/,/
Cc1ccc(OCC(=O)N/N=C\c2ccc(C)o2)c(C)c1,.,.,.,.,.,.
Cc1ccc2c(c1)C1OCCC1C1N2C(=O)C2C(C(=O)O)C3C=CC21O3 (stereo not drawn),.,.,?,39.8µM,?,.
C=C1c2cccc(O)c2C(O)=C2C(=O)[C@@]3(O)C(O)=C(C(N)=O)C(=O)[C@@H](N(C)C)[C@@H]3[C@@H](O)[C@H]12,/,/,/,/,/,1.8µM
Nc1cccc2c(=O)c3ccccc3[nH]c12,.,.,.,45µM,.,.
S=c1[nH]nc(-c2ccc(Cl)cc2)n1/N=C/c1ccco1,.,.,.,.,.,.
O=C(COC(=O)CC1CCCC1)Nc1cc2c(cc1Cl)C(=O)c1ccccc1C2=O,.,.,.,39.8µM,?,.
O=C(NCC(c1ccc(Cl)cc1)N1CCCCC1)c1ccccc1F (stereo not drawn),/,.,.,.,.,.
COc1ccccc1C1CC(c2ccc(NS(C)(=O)=O)cc2)=NN1C(=O)c1ccccc1 (stereo not drawn),.,.,.,.,.,.
COc1cccc(NS(=O)(=O)c2ccc3c(c2)CCCN3C(C)=O)c1,.,.,.,79µM,.,.
O=C(Nc1cccc(-c2cscn2)c1)C1CCN(Cc2ccc(CO)o2)CC1,.[11.6 µM],.,50µM,.,.,?
COc1cc(OC)cc(C(=O)NCc2ccc3c(c2)CCN3C(=O)c2ccccc2)c1,/,.,.,.,.,.
COc1cc(/C=C2/C(=N)N3C(=NC2=O)SN=C3S(C)(=O)=O)ccc1OC(=O)c1ccco1,.[11.6 µM],?,?,.,50µM,.
O=C(O)c1cc(-c2ccco2)nc2ccc(Br)cc12,10µM!,13µM!,2.8µM!,3.2µM!,2.5µM!,7.1µM!
Oc1ccc(Oc2ccc(Oc3ccc(O)cc3)cc2)cc1,.,.,.,.,.,.
COc1cc(/C=N/Nc2ccc(C(=O)O)cc2)ccc1O,.,.,?,25µM,22µM,.
CCCNC(=O)CSc1nc2ccccc2nc1Cc1ccc(Cl)cc1,/,.,.,.,.,.
SMILES,WRN helicase inh,FEN1 inh,POLI inh,POLB inh,POLH inh,Pol kappa inh
O=C1c2ccc(O)c(O)c2C(=O)c2c(O)ccc(O)c21,/,/,/,/,/,2.8µM
CCn1c(=NC(=O)c2cccc(N3C(=O)CCC3=O)c2)sc2c(C)ccc(OC)c21,.,.,.,.,.,.
Cc1c(C(=O)OCC2CCCCC2)[nH]c2c1C(=O)CC(c1ccccc1Cl)C2 (stereo not drawn),/,.,.,.,.,.
COc1ccc(Cc2nnc(Nc3ccccc3)s2)cc1Br,56.2µM,?,?,56.2µM,?,.
COc1cc(/C=C2\SC(=S)N(NS(=O)(=O)c3ccc(C)cc3)C2=O)cc(OC)c1OC,.,.,.,.,.,.
C#CCOCCOCCOCCNc1nc(N2CCN(C(=O)CCCCCCCCCCNC(=O)Cn3cc(C[C@@H](C)O)nn3)CC2)nc(N2CCN(C(=O)CCCCCCCCCCNC(=O)[C@@H]([C@H](C)CC)n3cc(CCCCCN)nn3)CC2)n1,?,?,?,/,89.1µM,.
CN(C)c1ccc(/C=C\C=C/c2ccnc3ccccc23)cc1,/,50µM,.,/,/,?
O=C(CNC(=O)c1cccc(F)c1)N/N=C/c1cc(Br)ccc1OC(=O)/C=C/c1ccco1,.,.,?,35µM,.,.
NC(=O)C1CCN(CC(=O)Nc2nccs2)CC1,.[11.6 µM],.,89.1µM,.,.,.
COc1cc(/C=C2\C(=N)N3N=C(S(C)(=O)=O)SC3=NC2=O)ccc1OC(=O)c1ccco1,.,?,20µM,.,22.4µM,.
O=C(Nc1ccccc1)N1CCCC2(CCN(C(=O)c3cccc(F)c3)CC2)C1,/,/,/,/,/,.
CCN(CC)/[N+]([O-])=N/OCOC(=O)C(C)c1ccc(CC(C)C)cc1 (stereo not drawn),/,.,.,/,/,.
Cc1nn2c(=O)cc(COC(=O)c3ccccc3NC(=O)c3ccccc3C)nc2s1,/,.,.,.,.,.
CS(=O)(=O)N(CC(=O)NCc1ccco1)c1ccc(OCc2ccccc2)cc1,.,.,?,15.8µM,.,.
CCc1nnc(NS(=O)(=O)c2ccc(NC(=S)NC(=O)c3ccccc3)cc2)s1,.,.,.,.,.,.
COc1ccco1,/,/,/,/,/,.
NC(=O)CC(NC(=O)Cc1ccc(Cl)cc1)c1ccc(NCCCN2CCCC2=O)c([N+](=O)[O-])c1 (stereo not drawn),.,.,.,.,.,.
